Common to all, as to set-up: scale not given: direction of the effect not stated beside the values
Assay [1] addresses Protein translocase subunit SecA (Escherichia coli (strain K12)) (UniProt P10408). The experiment in a line: Assay to Identify E. coli SecA ATPase Inhibitors. Format: functional. The note with it: 30 µM.
In assay [2] the target is T1, Ubiquitin-activating enzyme e1, putative (Leishmania donovani (strain BPK282A1)) (UniProt E9BSI1).
T1 sequence (whole entry): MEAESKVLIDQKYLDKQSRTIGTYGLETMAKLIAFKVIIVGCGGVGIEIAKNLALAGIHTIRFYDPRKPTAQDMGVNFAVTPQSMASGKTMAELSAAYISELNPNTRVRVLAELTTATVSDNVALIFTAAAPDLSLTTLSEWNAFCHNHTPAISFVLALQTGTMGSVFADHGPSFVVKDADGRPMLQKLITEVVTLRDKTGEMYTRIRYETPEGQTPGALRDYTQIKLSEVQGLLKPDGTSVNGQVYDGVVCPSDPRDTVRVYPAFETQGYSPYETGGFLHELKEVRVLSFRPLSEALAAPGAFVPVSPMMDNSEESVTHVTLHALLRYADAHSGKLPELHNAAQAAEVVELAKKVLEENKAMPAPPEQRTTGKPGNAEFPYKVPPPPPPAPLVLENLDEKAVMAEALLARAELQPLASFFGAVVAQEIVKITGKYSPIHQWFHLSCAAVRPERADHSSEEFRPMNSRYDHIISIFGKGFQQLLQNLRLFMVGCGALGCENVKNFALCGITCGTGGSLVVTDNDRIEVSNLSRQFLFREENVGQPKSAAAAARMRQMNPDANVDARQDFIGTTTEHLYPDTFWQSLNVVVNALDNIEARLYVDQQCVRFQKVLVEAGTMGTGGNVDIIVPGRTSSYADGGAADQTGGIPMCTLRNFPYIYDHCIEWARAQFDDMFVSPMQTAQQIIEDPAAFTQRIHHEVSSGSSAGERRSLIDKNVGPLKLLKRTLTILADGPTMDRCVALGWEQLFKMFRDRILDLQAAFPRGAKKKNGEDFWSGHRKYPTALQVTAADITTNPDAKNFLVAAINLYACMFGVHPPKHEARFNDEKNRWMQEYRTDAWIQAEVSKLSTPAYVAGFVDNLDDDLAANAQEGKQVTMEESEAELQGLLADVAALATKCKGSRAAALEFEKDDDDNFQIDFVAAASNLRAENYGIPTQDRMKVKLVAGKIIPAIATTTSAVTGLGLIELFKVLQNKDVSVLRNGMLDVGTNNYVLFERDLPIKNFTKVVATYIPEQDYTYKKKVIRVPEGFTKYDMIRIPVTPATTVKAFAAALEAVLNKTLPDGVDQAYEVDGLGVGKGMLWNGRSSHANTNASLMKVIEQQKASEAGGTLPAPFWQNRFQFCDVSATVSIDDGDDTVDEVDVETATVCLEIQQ
The assay can be described thus: Leishmania donovani Ubiquitin Activating Enzyme (LdE1). Format: functional. The conditions noted are these: 30 µM.

Assay [3] has as its target AMP-activated protein kinase, AMPK (Homo sapiens) (UniProt P54646+O43741+P54619+Q9UGJ0+Q9Y478+Q13131+Q9UGI9). The experiment in a line: AMP-dependent Kinase enzyme assay. An in vitro enzyme assay that detects ADP turnover that is directly proportional to AMPK activity. This uses naive AMPK that is activated during the assay with MK-8722. Format: functional. The conditions noted are these: 30 µM.

Assay [4] deals with Sialic acid-binding Ig-like lectin 9 (Homo sapiens) (UniProt Q9Y336). The assay can be described thus: Hs-Siglec9 ALPHAscreen SOP 20170721. The note with it: 10 µM.
The test system of a further assay is Trypanosoma cruzi. The experiment in a line: Trypanosoma cruzi phosphomannomutase and mannose-1-phosphate guanylyltransferase assay. Format: functional. The note with it: 10 µM.
The target in assay [5] is T2, Arginase-2, mitochondrial (Homo sapiens) (UniProt P78540).
T2 sequence (whole entry): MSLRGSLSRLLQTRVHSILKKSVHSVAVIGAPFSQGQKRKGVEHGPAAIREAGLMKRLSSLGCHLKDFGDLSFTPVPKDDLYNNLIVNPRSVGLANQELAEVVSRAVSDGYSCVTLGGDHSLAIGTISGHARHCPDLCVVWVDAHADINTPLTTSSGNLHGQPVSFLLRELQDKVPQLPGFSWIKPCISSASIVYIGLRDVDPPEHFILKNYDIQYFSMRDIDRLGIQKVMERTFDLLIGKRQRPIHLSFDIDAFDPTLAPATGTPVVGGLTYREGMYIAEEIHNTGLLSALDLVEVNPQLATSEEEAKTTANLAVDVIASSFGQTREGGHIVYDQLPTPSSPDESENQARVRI
The experiment in a line: in vitro enzyme assay to detect the production of urea directly proportional to the activity of Arginase II. Further: in the data most compounds retested in dose-response had high values. Format: functional. The conditions noted are these: 33.3 µM.

Assay [6] deals with T3, Proteasome subunit beta (Trypanosoma cruzi) (UniProt O96673).
T3 sequence (whole entry): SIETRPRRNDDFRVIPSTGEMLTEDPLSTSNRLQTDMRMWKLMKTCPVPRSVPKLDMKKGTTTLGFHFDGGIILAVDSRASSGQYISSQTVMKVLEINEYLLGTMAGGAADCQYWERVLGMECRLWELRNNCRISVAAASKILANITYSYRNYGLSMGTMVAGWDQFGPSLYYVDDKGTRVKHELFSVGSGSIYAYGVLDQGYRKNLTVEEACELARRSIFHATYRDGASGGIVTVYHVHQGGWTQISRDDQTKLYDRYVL
The experiment in a line: Trypanosoma cruzi proteasome chymotrypsin-like activity (TcProtChymo) assay. Further: in the data most compounds retested in dose-response had high values. Format: functional. The note with it: 9.37 µM.

The species entered for a further assay is Homo sapiens. The experiment in a line: To identify inhibition of the IFN signalling (Jak-Stat) pathway via expression of an eGFP reporter gene under the control of an IFN-stimulated response element (ISRE) containing MxA promoter. Format: functional. The note with it: 30 µM. (A reporter such as luciferase makes a cellular process visible.)
For assay [7], the target named is T4, Tyrosyl-tRNA synthetase, putative (Trypanosoma cruzi (strain CL Brener)) (UniProt Q4DSP6).
T4 sequence (whole entry): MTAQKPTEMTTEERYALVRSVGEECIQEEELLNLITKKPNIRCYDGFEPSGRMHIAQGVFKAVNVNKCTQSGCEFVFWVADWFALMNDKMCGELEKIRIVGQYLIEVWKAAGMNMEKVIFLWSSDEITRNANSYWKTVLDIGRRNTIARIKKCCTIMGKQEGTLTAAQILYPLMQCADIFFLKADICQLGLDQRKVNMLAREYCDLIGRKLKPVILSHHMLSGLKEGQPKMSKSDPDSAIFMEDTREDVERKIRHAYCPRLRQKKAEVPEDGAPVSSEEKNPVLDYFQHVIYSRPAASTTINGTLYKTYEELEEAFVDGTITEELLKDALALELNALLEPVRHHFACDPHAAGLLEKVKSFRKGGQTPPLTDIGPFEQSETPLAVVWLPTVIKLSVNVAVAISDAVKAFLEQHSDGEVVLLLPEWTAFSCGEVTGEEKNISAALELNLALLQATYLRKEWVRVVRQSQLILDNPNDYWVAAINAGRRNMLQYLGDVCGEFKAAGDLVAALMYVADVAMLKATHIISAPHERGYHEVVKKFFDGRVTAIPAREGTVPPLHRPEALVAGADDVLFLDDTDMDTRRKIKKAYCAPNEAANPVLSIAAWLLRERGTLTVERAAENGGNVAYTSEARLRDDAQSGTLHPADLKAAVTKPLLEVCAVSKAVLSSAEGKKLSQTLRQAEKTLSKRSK
The assay can be described thus: Trypanosoma cruzi tyrosyl tRNA synthetase (TcYRS) _High Tyrosine SOP. Further: in the data most compounds retested in dose-response had high values. In kind it is functional. The note with it: 30 µM.

Assay [8] has as its target T4, Tyrosyl-tRNA synthetase, putative (Trypanosoma cruzi (strain CL Brener)). The experiment in a line: Trypanosoma cruzi tyrosyl tRNA synthetase (TcYRS) SOP. Format: functional. The conditions noted are these: 30 µM.
The target in assay [9] is Chromo domain-containing protein 1 (Saccharomyces cerevisiae (strain ATCC 204508 / S288c) (Baker's yeast)) (UniProt P32657). The assay can be described thus: ScCHD-1 Enzyme Inhibition Assay. Further: in the data most compounds retested in dose-response had high values. In kind it is functional. The note with it: 30 µM.

For some of these results: Entries with a potency or affinity are not part of this list.

Chain of Sialic acid-binding Ig-like lectin 9 (Homo sapiens) (Q9Y336 whole entry): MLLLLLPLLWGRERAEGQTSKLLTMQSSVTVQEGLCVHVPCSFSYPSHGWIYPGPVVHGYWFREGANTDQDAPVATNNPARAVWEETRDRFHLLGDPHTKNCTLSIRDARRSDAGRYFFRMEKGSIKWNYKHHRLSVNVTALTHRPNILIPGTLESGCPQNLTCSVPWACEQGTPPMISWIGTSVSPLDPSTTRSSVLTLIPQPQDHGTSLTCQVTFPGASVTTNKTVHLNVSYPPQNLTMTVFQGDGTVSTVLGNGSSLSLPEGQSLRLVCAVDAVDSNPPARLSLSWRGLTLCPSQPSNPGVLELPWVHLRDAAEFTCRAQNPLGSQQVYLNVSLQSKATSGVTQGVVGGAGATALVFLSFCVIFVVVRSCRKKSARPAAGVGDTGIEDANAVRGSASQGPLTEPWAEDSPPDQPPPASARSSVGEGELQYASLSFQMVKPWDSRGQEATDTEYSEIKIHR
Chain of Chromo domain-containing protein 1 (Saccharomyces cerevisiae (strain ATCC 204508 / S288c) (Baker's yeast)) (P32657 whole entry, the tested form may be a part): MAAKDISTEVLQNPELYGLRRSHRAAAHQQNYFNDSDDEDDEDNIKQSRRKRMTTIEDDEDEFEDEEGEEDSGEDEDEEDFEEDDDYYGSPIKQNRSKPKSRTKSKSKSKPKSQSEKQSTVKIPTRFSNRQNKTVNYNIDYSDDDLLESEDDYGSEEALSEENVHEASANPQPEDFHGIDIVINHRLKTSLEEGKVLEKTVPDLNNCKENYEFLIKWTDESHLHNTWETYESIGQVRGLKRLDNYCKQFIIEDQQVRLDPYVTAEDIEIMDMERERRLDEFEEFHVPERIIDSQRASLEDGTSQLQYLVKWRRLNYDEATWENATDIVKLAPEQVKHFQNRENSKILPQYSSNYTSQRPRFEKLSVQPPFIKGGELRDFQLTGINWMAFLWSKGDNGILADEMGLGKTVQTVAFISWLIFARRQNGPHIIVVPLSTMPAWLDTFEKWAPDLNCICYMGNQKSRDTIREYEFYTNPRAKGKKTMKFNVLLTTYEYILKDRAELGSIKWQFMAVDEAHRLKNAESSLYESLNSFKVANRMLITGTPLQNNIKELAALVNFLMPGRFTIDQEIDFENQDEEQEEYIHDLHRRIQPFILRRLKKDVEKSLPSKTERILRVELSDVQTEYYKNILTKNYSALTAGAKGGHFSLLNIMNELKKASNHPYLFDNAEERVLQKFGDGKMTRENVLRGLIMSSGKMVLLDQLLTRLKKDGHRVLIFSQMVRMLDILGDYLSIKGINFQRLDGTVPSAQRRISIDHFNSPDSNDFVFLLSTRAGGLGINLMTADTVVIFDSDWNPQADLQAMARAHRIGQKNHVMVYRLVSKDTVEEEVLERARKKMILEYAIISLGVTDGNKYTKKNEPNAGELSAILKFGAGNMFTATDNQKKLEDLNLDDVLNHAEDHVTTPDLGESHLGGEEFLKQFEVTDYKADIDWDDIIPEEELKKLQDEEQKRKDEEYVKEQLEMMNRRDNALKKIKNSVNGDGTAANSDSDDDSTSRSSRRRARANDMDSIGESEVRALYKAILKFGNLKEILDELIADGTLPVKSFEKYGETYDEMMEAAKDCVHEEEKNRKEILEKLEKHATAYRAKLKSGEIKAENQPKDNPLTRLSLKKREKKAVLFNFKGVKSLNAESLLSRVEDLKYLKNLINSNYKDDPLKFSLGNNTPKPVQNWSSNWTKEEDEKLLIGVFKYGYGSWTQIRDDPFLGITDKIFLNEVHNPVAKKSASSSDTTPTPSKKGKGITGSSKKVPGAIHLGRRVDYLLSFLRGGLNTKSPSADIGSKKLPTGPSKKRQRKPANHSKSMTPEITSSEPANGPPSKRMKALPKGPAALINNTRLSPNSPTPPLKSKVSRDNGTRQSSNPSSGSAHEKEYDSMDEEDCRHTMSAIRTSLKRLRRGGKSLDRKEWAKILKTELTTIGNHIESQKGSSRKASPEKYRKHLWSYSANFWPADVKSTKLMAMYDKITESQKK
Chain of Protein translocase subunit SecA (Escherichia coli (strain K12)) (P10408 whole entry): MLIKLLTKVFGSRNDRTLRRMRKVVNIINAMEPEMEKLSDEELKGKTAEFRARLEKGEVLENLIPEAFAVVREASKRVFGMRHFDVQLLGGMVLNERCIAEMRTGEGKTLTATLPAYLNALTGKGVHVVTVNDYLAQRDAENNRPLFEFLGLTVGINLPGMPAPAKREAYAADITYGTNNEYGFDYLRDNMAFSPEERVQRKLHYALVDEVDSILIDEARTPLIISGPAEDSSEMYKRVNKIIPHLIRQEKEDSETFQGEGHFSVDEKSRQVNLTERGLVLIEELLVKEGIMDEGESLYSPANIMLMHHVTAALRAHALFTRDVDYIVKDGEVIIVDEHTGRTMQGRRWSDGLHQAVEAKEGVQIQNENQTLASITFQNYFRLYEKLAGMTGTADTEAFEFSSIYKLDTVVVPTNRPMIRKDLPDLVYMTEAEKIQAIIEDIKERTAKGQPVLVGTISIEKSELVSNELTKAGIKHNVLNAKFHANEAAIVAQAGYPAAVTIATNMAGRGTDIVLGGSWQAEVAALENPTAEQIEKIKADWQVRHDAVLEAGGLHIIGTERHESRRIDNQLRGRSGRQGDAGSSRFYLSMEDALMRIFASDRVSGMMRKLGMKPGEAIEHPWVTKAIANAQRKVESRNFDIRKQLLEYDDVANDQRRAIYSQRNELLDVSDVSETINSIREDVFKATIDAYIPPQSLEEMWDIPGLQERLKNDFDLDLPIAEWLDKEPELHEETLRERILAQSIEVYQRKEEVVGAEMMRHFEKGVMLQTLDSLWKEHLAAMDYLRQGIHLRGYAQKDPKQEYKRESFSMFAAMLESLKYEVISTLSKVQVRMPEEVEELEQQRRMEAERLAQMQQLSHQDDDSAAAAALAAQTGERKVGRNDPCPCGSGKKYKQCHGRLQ

Turning to `CN1CCC(C(=O)NCc2nncn2-c2ccccc2)CC1=O` (stereo unspecified), the Percent Effect in assay [1] is -2.63%; in assay [2], 5.41%; in [3], -5.14%; in assay [4], 5.74%; in the assay with Trypanosoma cruzi it was -3.87%; in [5], -2%. In addition, the Percent Effect was 0% in assay [6]; 13.5% in the assay listed under Homo sapiens; 4.43% in [7]; 1.24% in assay [8]; -2.07% in [9].

With `N#Cc1cnn(-c2ccc(C(=O)Nc3ccccn3)cc2)c1N`, the Percent Effect in assay [1] was -1.12%; in assay [2], 17.7%; in [3], 3.05%; in assay [4], -10.6%; in the assay on Trypanosoma cruzi, 7.65%; in assay [5] it was -6.46%. The Percent Effect in assay [6] is 19.7%; in the assay filed under Homo sapiens it was 8.19%; in [7], 13.3%; in assay [8] it was 29.1%; in assay [9], -3.72%.

On to `CCC(C)(C)NC(=O)CN(C)C(c1cccc(F)c1)c1ccccn1` (stereo unspecified), for which the Percent Effect in [1] was 0.66%; in assay [2] it was 2.6%; in assay [3] it was 9.59%; in [4], 15.1%; in the assay with Trypanosoma cruzi, -3.56%; in assay [5], 3.56%. The Percent Effect was 0.845% in assay [6]; 36.6% in the assay filed under Homo sapiens; 5.83% in [7]; 7.32% in [8]; -2.33% in [9].

Regarding `O=C(COCc1nc(-c2ccncc2)no1)NC1CCCCC1`, the Percent Effect in assay [1] was -6.1%; in assay [2], 7.79%; in assay [3] it was 1.21%; in [4], 9.68%; with Trypanosoma cruzi, 2.46%; in assay [5], 0%. The Percent Effect was 7.65% in assay [6]; 5.36% in the assay filed under Homo sapiens; 7.53% in assay [7]; 13.6% in [8]; -2.34% in [9].

On to `NC(=O)CN1CCC(NC(=O)c2ccn(-c3cccc(F)c3)n2)CC1`, for which the Percent Effect in assay [1] was -1.05%; in assay [2] it was 4.17%; in assay [3], -2.99%; in assay [4], -2.99%; in the assay with Trypanosoma cruzi it was -7.68%; in assay [5], 3.97%. Also, the Percent Effect was 11.1% in assay [6]; 0.719% in the assay filed under Homo sapiens; 1.05% in [7]; -2.56% in assay [8]; -2.21% in [9].

Regarding `COc1ncccc1C(=O)Nc1nc2c(s1)CN(S(=O)(=O)C1CC1)CC2`, the Percent Effect in [1] is -8.71%; in assay [2], 0%; in assay [3], 25.5%; in assay [4] it was -2.45%; in the assay with Trypanosoma cruzi, -4.9%; in assay [5], 1.82%. Also, the Percent Effect in assay [6] is 29.8%; in the assay listed under Homo sapiens, 21.4%; in assay [7], 3.23%; in [8] it was 5%; in [9], 102%.

Take `CCCNC(=O)Nc1cccc2c1CCN(S(C)(=O)=O)C2`: the Percent Effect in assay [1] was -9.62%; in [2] it was 18.4%; in assay [3], -0.671%; in assay [4], 6.12%; in the assay on Trypanosoma cruzi it was 4.38%; in assay [5] it was -35.5%. Besides, the Percent Effect was 6.81% in assay [6]; -3.94% in the assay listed under Homo sapiens; 3.19% in [7]; 18.2% in assay [8]; -1.24% in [9].

`CC(CNCc1ccc(Cl)c(Cl)c1)Oc1ccccn1` (stereo unspecified): the Percent Effect was -2.19% in [1]; 12% in [2]; 0.69% in assay [3]; -3.31% in assay [4]; 4.91% in the assay with Trypanosoma cruzi; -7.22% in assay [5]. The Percent Effect in assay [6] was 20.5%; in the assay filed under Homo sapiens it was 26.5%; in assay [7], 6.35%; in assay [8] it was 10.3%; in assay [9], -11.8%.

Take `Cc1csc(N2CCCN(C(=O)C3(C#N)CCCCC3)CC2)n1`: the Percent Effect in assay [1] was -0.0182%; in assay [2], -2.63%; in assay [3], 4.54%; in assay [4], -2.41%; in the assay on Trypanosoma cruzi, -0.188%; in assay [5], 0.766%. In addition, the Percent Effect in assay [6] was -3.34%; in the assay filed under Homo sapiens, -13.6%; in assay [7], 0.49%; in assay [8], -2.44%; in assay [9], 10.4%.

Regarding `Cc1nnc(SCC(=O)N2CCC3(CC2)c2ccccc2CC3O)o1` (stereo unspecified), the Percent Effect in assay [1] was -5.99%; in [2], 13%; in [3], -6.65%; in [4] it was 21.9%; with Trypanosoma cruzi, 6.79%; in assay [5], 0%. The Percent Effect in [6] was 7.49%; in the assay filed under Homo sapiens, -5.03%; in assay [7], 3.23%; in [8], 16.1%; in [9] it was -7.51%.

For `O=S(=O)(NCC1(O)CCOc2ccccc21)c1cccs1` (stereo unspecified), the Percent Effect in [1] was -8.36%; in assay [2] it was 0%; in assay [3] it was 3.61%; in assay [4], -4.67%; with Trypanosoma cruzi it was -3.72%; in assay [5], -0.455%. Besides, the Percent Effect stood at 5.86% in [6]; 8.26% in the assay filed under Homo sapiens; 1.07% in [7]; 5% in assay [8]; 0.9% in assay [9].

Values taken from ChEMBL document CHEMBL3988442, “University of Dundee, Small-Polar-MMV Screening Library” (2021).
